Rows were chosen to be rich in hits. Some 21% of all compounds tested hit in one or more screens of this group.
HCMV antiviral – human cytomegalovirus inhibition. HFF cells, HCMV-luciferase reporter, 72 h; stronger effect = lower value. activity change, negative = inhibition, % at 57.5 µM. hit rate 4.5% among 410,000; in the data active means activity change below about -60%; inconclusive means no clear call, values can overlap the other calls; inactive means above about -39%
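Two compound doses tested in HFFs infected with HCMV-luciferase, MOI 1 PFU/cell, 72 h at 37C. Lysate luminescence read with OneGlo; data normalized against buffer-only and 10uM Salinomycin inhibitor controls.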
HCV inhibitor – inhibitors of hepatitis C virus infection | hit rate 3.4% among 340,000 | Potency, µM (series often up to 41.8 µM), hits mostly inhibitors | Huh7.5.1 HCVcc-Cre infection, luciferase reporter, 44 h
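HCVcc-Cre virus at an moi near 0.5 was added right after compound to cells cultured 4 h from seeding (1,000 cells/well). Luciferase activity was determined 44 h later, 15 min after substrate addition at RT.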
Pf growth 48h – inhibits P. falciparum growth in the first generation, 48 h; P. falciparum luciferase growth in erythrocytes, 48 h; Potency, µM (titrated, usually from 28.7 µM), most hits filed as inhibitors; hit rate 5.9% among 310,000
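Cell-based growth assay: transgenic P. falciparum expressing firefly luciferase, cultured in red cells within RPMI 1640 containing 0.5% w/v Albumax, 24 mM bicarbonate and gentamycin. A drop in luciferase activity indicates inhibition.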
Pf growth 96h – inhibits malaria parasite growth, 96 h | P. falciparum luciferase reporter growth, 96 h | Potency, µM (doses to about 28.7 µM), usual class: inhibitors | hit rate 6.9% among 320,000
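Readout is luminescence from an integrated firefly luciferase in P. falciparum. Red cells, 2% hematocrit and 0.05% parasitemia final, were cultured with compound through two parasite generations (96 hours) at 37 C, 5% CO2.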
CHX counter – counter-screen for Shiga toxin inhibitors: cycloheximide protein synthesis inhibition; hit rate 12% among 300,000; cell reporter, cycloheximide protein synthesis inhibition counterscreen; max response, %; AID 2314; in the data active means max response mostly above about 13%, no sharp cut-off; inactive means mostly below about 14%; further: read at 38.3 µM for the half of the compounds with a filed dose
Shiga inhibitor – Shiga toxin inhibition. Vero cells, Shiga toxin protein synthesis inhibition reporter. inhibition, % at 38.7 µM. hit rate 9.2% among 290,000; in the data active means inhibition mostly above about 28%, no sharp cut-off; inactive means mostly below about 43%
Large screens that a line does not name were inactive. Unless noted, the call rests on the fitted dose curve; in most records, active means well fitted inhibition curve with a large enough effect; inconclusive means small, poorly fitted or top-dose-only effect, or another doubt; inactive means no such curve, though single readings can be large or run the other way.

Cc1cccn2c(=O)c3cc(C(=O)NC(C)c4ccccc4)c(=N)n(CCCn4ccnc4)c3nc12 (stereo not drawn)	HCMV antiviral -68, Pf growth 48h 0.41µM, Pf growth 96h 0.41µM
O=C(CCNc1cccc(Cl)c1)c1cccs1	CHX counter 32.8, Shiga inhibitor 56.6
CC(=O)Nc1ccc(NC(=O)C2CCN(S(=O)(=O)c3cccc4nonc34)CC2)cc1	none
Cc1cnc(C(=O)Nc2cccc3cccnc23)cn1	HCMV antiviral -89, HCV inhibitor inconclusive, Pf growth 48h 0.37µM
CC(=O)Nc1ccc(NC(=O)N2CCCCC2)cc1	none
O=C(CN(CCN1CCOCC1)C(=O)Cn1nnc(-c2ccc(F)cc2)n1)NC1CCCCC1	Pf growth 96h 6.6µM (no result: Pf growth 48h)
O=C(Nc1cccc(OC(F)(F)F)c1)c1cnc(N2CCN(Cc3cccc(C(F)(F)F)c3)C2=O)o1	none (no result: HCV inhibitor, Pf growth 48h, Pf growth 96h, CHX counter, Shiga inhibitor)
CCOC(=O)c1cnc2c(OC)cccc2c1NCc1cccnc1	HCMV antiviral -62.3
COc1cn(CC(=O)Nc2cccc(C)c2)c(CN2CCCCC2)cc1=O	none (no result: HCV inhibitor, Pf growth 48h, Pf growth 96h, CHX counter, Shiga inhibitor)
C/C(=C\c1ccc(Br)cc1)C(=O)c1c(C)cc(C)[nH]c1=O	Pf growth 96h 10µM
O=C(Nc1ccccc1)c1nsnc1C(=O)Nc1ccccc1	HCMV antiviral inconclusive
Cc1ccc(S(=O)(=O)N2CCOCC2)cc1NC(=O)COC(=O)COc1ccc(C#N)cc1	none (no result: HCV inhibitor, Pf growth 48h, Pf growth 96h, CHX counter, Shiga inhibitor)
Cc1cnc(NC(=O)CCNC(=O)c2ccc([N+](=O)[O-])cc2)s1	none
CC(C)(C)C1CCc2onc(C(=O)Nc3cccnc3)c2C1 (stereo not drawn)	Pf growth 48h inconclusive
COc1ccc(C)cc1NC(=O)N1CCCn2nc(C)cc21	none (no result: HCV inhibitor, Pf growth 48h, Pf growth 96h, CHX counter, Shiga inhibitor)
Cc1c(C)n(CCCN(C)C)c2ncnc(NCc3ccccc3)c12	none
Cc1ccc(S(=O)(=O)N2CCC(C(=O)NNC(=O)c3ccccc3)CC2)cc1	none
C=C(C)CN(CC)Cc1c(C(=O)N(C)CCCC)nc2ccccn12	Pf growth 96h 9.3µM
Cc1nc2ncnn2c(C)c1CCC(=O)N1CCCCC1	none (no result: Pf growth 48h)
Cc1cccc(NC(=O)C2C3CCCCC32)c1 (stereo not drawn)	Pf growth 96h 0.19µM, CHX counter 32, Shiga inhibitor 25
COc1cc(OC)cc(-c2c(C#Cc3ccsc3)c3cc(-c4ccc5c(c4)OCCO5)ccc3n2C)c1	Pf growth 48h inconclusive, Pf growth 96h 2.6µM (no result: CHX counter, Shiga inhibitor)
O=C(C1CCN(S(=O)(=O)Cc2ccccc2)CC1)N1CCN(c2ccccc2)CC1	none (no result: HCV inhibitor, Pf growth 48h, Pf growth 96h, CHX counter, Shiga inhibitor)
Cc1ccc(C(=O)NC2CCN(C(=O)Nc3ccccc3)CC2)cc1	Pf growth 48h inconclusive
CC1CCCN(C(=O)c2ccc3c(=O)n(C4CCCC4)c(=S)[nH]c3c2)C1 (stereo not drawn)	HCMV antiviral -62.4, HCV inhibitor 10µM, Pf growth 48h inconclusive
O=S(=O)(CCc1nc2ccccc2[nH]1)c1ccc(Cl)cc1	HCMV antiviral -61
c1cncc(-c2nc3ccccc3s2)c1	HCV inhibitor inconclusive, CHX counter 39, Shiga inhibitor 112
Nc1n[nH]c(N)c1N=Nc1cccc(F)c1	Shiga inhibitor 34
CCOc1ccc(C(=O)CSc2nc3cc(C(=O)NC4CCCC4)ccc3c(=O)n2CC2CCCO2)cc1 (stereo not drawn)	none (no result: HCV inhibitor, Pf growth 48h, Pf growth 96h, CHX counter, Shiga inhibitor)
O=C(NC(=S)Nc1cccc(CO)c1)c1ccc(-c2ccccc2)cc1	CHX counter 25.0, Shiga inhibitor 64.0
O=C(NCCc1ccccc1)c1nc(-c2cccs2)no1	CHX counter 45, Shiga inhibitor 90
CCOC(=O)C1CCCN(C(=O)CN2CCN(Cc3ccc(Cl)cc3)C2=O)C1 (stereo not drawn)	Pf growth 96h 1.7µM
COc1cccc(C2CC(c3ccccc3Cl)n3nc(N)nc3N2)c1 (stereo not drawn)	none
CCCCN(Cc1nc2ccccc2c(=O)[nH]1)C(=O)COc1ccc(F)cc1Cl	Pf growth 48h 2.62µM, Pf growth 96h 3.7µM (no result: CHX counter, Shiga inhibitor)
Cc1nc2c(C(=O)N(C)Cc3ccccc3)c[nH]n2c(=O)c1Cc1ccc(Cl)cc1	none (no result: HCV inhibitor, Pf growth 48h, Pf growth 96h, CHX counter, Shiga inhibitor)
Cc1nc2ccc(S(=O)(=O)NCC(=O)Nc3ccc(F)cc3)cc2s1	Pf growth 96h inconclusive
COc1ccc(NC(=S)Nc2ccccc2SC)c(OC)c1	none
Cc1ccc2nc(-c3sc4nc(C)ccc4c3N)[nH]c2c1	HCV inhibitor inconclusive, Pf growth 48h inconclusive, CHX counter 33, Shiga inhibitor 44
Cc1ccc2[nH]c3c(c2c1)CCCC3=O	HCV inhibitor 10µM, CHX counter 17
